# Hit rate of the full screen: of about 66,000 compounds, about 960 (1.5%) showed an effect of 50% or more. For the sample, strong results were picked, then their nearest neighbours and some compounds at random.
# Tested on: Trypanosoma brucei
# Assay: Trypanosoma brucei 72 hour study
# Assay type: functional, organism-based
# Set-up: scale not given: in the data most compounds retested in dose-response had high values
compound,measurement,setting,value
CC(C)CN1CCC2(CCN(Cc3ccsc3)CC2)C1=O,Percent Effect,"30.3 µM, […]",2.917%
CC(C)CNC(=O)N1CCC2(CC1)OC(C(N)=O)Cn1ccnc12.O=C(O)C(F)(F)F (configuration not stated),Percent Effect,"30.3 µM, […]",-37.34%
COCC[C@]1(O)CCN(Cc2nnc(C)s2)C[C@H]1C,Percent Effect,"30.3 µM, […]",-14.31%
O=C(O)C(F)(F)F.O=C(c1cccnc1)N1CCCC2(COCCN(c3ccccc3)C2)C1 (configuration not stated),Percent Effect,"30.3 µM, […]",-43.99%
Cc1ccc(CN2CC[C@@H](O)[C@@H]2Cc2cnn(C)c2)o1.O=C(O)C(F)(F)F,Percent Effect,"30.3 µM, […]",-387.9%
CNC(=O)C1(CCCc2ccncc2)CCCCN1.Cl (configuration not stated),Percent Effect,"30.3 µM, […]",-5.403%
COCCOC1CCN(C(C(=O)O)c2ccc(OC)c(F)c2)CC1 (configuration not stated),Percent Effect,"30.3 µM, […]",-2.66%
O=C(O)c1cc(/C=C/c2cccc3ccccc23)ncn1,Percent Effect,"30 µM, 30.03 µM",18.14%
Cn1ccnc1CN1CCC2(COCCN(Cc3ccsc3)C2)C1 (configuration not stated),Percent Effect,"30 µM, 30.03 µM",61.78%
Cn1ccnc1CN1CCC2(COCCN(S(=O)(=O)C3CC3)C2)C1 (configuration not stated),Percent Effect,"30.3 µM, […]",11.66%
Cn1ccnc1CN1CCC2(CC1)COCCN(c1ncccn1)C2,Percent Effect,"30.3 µM, […]",7.51%
Cc1noc(CN2C[C@H]3CC[C@@H]2CN(C2Cc4ccccc4C2)C3)n1,Percent Effect,"30 µM, 30.03 µM",16.7%
CC(=O)Nc1nc(C2CCN(C(=O)c3cccnc3)CC2)cs1,Percent Effect,"30 µM, 30.03 µM",31.28%
Cc1noc(C)c1CN1CCc2ncnc(-c3ccc(F)cc3)c2CC1.O=C(O)C(F)(F)F,Percent Effect,"30.3 µM, […]",-81.82%
CCS(=O)(=O)NCCNc1cc(-n2cccc2)ncn1,Percent Effect,"30.3 µM, […]",14.19%
O=S(=O)(NCCNc1cc(-n2cccc2)ncn1)c1cccs1,Percent Effect,"30.3 µM, […]",16.28%
Cc1ccc(S(=O)(=O)NCCNc2cc(-n3cccc3)ncn2)c(C)c1,Percent Effect,"30.3 µM, […]",53.4%
CNC(=O)CN1CCCC12CCN(C(=O)c1cccc(F)c1)CC2.O=C(O)C(F)(F)F,Percent Effect,"30.3 µM, […]",-1.054%
O=C(NCc1ccco1)[C@H]1C[C@@H]2CCN(c3nncs3)C[C@H]2O1.O=C(O)C(F)(F)F,Percent Effect,"30.3 µM, […]",-27.54%
COc1cc2nc(NCc3cc(C)on3)nc(N)c2cc1OC,Percent Effect,"30.3 µM, […]",-6.228%
COc1cc2nc(NCc3scnc3C)nc(N)c2cc1OC,Percent Effect,"30.3 µM, […]",86.68%
COc1ccccc1NCC(=O)NCc1scnc1C,Percent Effect,"30 µM, 30.03 µM",-18.47%
COCCN1CCc2cc(C(=O)O)c(NCC3CC3)nc2CC1.O=C(O)C(F)(F)F.O=C(O)C(F)(F)F,Percent Effect,"30.3 µM, […]",-92.37%
CCn1nccc1C(=O)Nc1nc(C)c(C(C)=O)s1,Percent Effect,"30.3 µM, […]",-2.793%
CCCn1nccc1C(=O)Nc1ncc(C)s1,Percent Effect,"30.3 µM, […]",83.34%
CCCn1nccc1C(=O)Nc1nc(C)c(C)s1,Percent Effect,"30.3 µM, […]",41.43%
COCC1CC2(CCN(Cc3ccco3)CC2)CN1C(C)C.O=C(O)C(F)(F)F.O=C(O)C(F)(F)F (configuration not stated),Percent Effect,"30 µM, 30.03 µM",42.98%
COc1cc(N2CCCC(c3nccn3Cc3cscn3)C2)nc(N)n1 (configuration not stated),Percent Effect,"30 µM, 30.03 µM",59%
COc1cc(N2CCCC(c3nccn3CCN(C)C)C2)nc(N)n1 (configuration not stated),Percent Effect,"30 µM, 30.03 µM",42.15%
COCCn1ccnc1C1CCCN(c2cc(OC)nc(N)n2)C1 (configuration not stated),Percent Effect,"30 µM, 30.03 µM",-68.81%
Cc1cccn2cc(CNCc3cccc4c3OCCCO4)nc12,Percent Effect,"30.3 µM, […]",17.5%
CCC[C@]12CN3C[C@](CCC)(CN(C1)C3c1[nH]c(=O)[nH]c(=O)c1C)C2=O (some centres not stated),Percent Effect,"30 µM, 30.03 µM",-52.93%
CCc1noc(C2CCCCN2C(=O)c2cc(C)n(C)n2)n1 (configuration not stated),Percent Effect,"30.3 µM, […]",-3.284%
Cc1csc(C2CCCCN2C(=O)c2cc(C(C)C)[nH]n2)n1 (configuration not stated),Percent Effect,10 µM,-49.47%
CC(C)c1n[nH]c(C(=O)Nc2ccccn2)c1Br,Percent Effect,"30.3 µM, […]",50.04%
same,Percent Effect,"10 mM, 10 mM as filed; unlikely as a test dose",-45.45%
Cc1cccc(NC(=O)c2[nH]nc(C(C)C)c2Br)n1,Percent Effect,"30.3 µM, […]",56.85%
same,Percent Effect,"10 mM, 10 mM as filed; unlikely as a test dose",8.768%
CC(C)c1n[nH]c(C(=O)Nc2ccncc2)c1Br,Percent Effect,"30 µM, 30.03 µM",-10.71%
CC(C)c1n[nH]c(C(=O)NC(C)c2ccncc2)c1Br (configuration not stated),Percent Effect,"30.3 µM, […]",20.51%
same,Percent Effect,"10 mM, 10 mM as filed; unlikely as a test dose",-71.89%
CC(C)c1n[nH]c(C(=O)Nc2ccnn2C(C)C)c1Br,Percent Effect,"30 µM, 30.03 µM",-7.131%
CC(C)c1n[nH]c(C(=O)Nc2cc[nH]n2)c1Br,Percent Effect,"30 µM, 30.03 µM",-42.25%
Cc1ccnc(NC(=O)c2[nH]nc(C(C)C)c2Br)c1,Percent Effect,"30.3 µM, […]",57.19%
same,Percent Effect,"10 mM, 10 mM as filed; unlikely as a test dose",-20%
COc1ncccc1NC(=O)c1[nH]nc(C(C)C)c1Br,Percent Effect,"30 µM, 30.03 µM",7.14%
COc1ccccc1NC(=O)c1[nH]nc(C(C)C)c1Br,Percent Effect,"30 µM, 30.03 µM",-9.686%
CCOC[C@]12COC[C@H]1CN(Cc1ccc(F)c(F)c1)C2.O=C(O)C(F)(F)F,Percent Effect,"30.3 µM, […]",6.986%
CS(=O)(=O)N[C@H]1CN(C(=O)c2cscn2)[C@@H]2CCCO[C@H]12,Percent Effect,"30 µM, 30.03 µM",28.48%
CNC(=O)[C@H]1C[C@@H]2CN(C(=O)c3ccccn3)C[C@@H]2N1S(C)(=O)=O.O=C(O)C(F)(F)F,Percent Effect,"30.3 µM, […]",-16.02%
CN1CCCC(CCC(=O)NCCc2nnc(N)s2)C1 (configuration not stated),Percent Effect,"30 µM, 30.03 µM",1.066%
Cc1ccc(C(=O)N2CCC3(CC2)CCN(CCN(C)C)C3=O)cn1.O=C(O)C(F)(F)F.O=C(O)C(F)(F)F,Percent Effect,"30.3 µM, […]",-7.554%
COCc1nc(C(=O)NS(=O)(=O)c2c(C)c(C)cc(C)c2C)cs1,Percent Effect,"30.3 µM, […]",-6.08%
O=C(N1CCOCC1)[C@@]12CCO[C@@H]1CCN(C1CCOCC1)C2.O=C(O)C(F)(F)F,Percent Effect,"30 µM, 30.03 µM",-13.03%
CN(C)C(=O)C1OC2(CCN(c3ncc(F)cn3)CC2)c2ccccc21.O=C(O)C(F)(F)F (configuration not stated),Percent Effect,"30 µM, 30.03 µM",-1.93%
COc1ccc(-c2nnsc2C(=O)N2CCC(C(N)=O)CC2)cc1,Percent Effect,"30.3 µM, […]",7.87%
Cc1ccsc1CN1CC[C@H]2OCC[C@@]2(C(=O)N2CCCO2)C1.O=C(O)C(F)(F)F,Percent Effect,"30.3 µM, […]",-14.02%
N#Cc1cccc(CS(=O)(=O)NCC(O)Cc2ccccc2)c1 (configuration not stated),Percent Effect,"30 µM, 30.03 µM",-15.65%
Cc1ccccc1C(O)CNS(=O)(=O)Cc1cccc(C#N)c1 (configuration not stated),Percent Effect,"30.3 µM, […]",7.529%
CCCC(N)CNS(=O)(=O)Cc1cccc(C#N)c1.Cl (configuration not stated),Percent Effect,"30.3 µM, […]",63.71%
CCO[C@H]1CO[C@@]2(CCCN(Cc3scnc3C)C2)C1.O=C(O)C(F)(F)F,Percent Effect,"30 µM, 30.03 µM",-66.13%
Cc1nc(C)n(CC2CCCN2Cc2cn(-c3ccccc3)nn2)n1 (configuration not stated),Percent Effect,"30 µM, 30.03 µM",-3.712%
Cc1nc(C)n(CC2CCCN2Cc2ccccn2)n1 (configuration not stated),Percent Effect,"30.3 µM, […]",5.601%
Fc1cccc(-n2ccc(CN3CCCC3Cn3cccn3)n2)c1 (configuration not stated),Percent Effect,10 µM,-58.75%
c1ccc(-n2ccc(CN3CCCC3Cn3cncn3)n2)cc1 (configuration not stated),Percent Effect,10 µM,-54.26%
Cc1nc(C)n(CC2CCCN2Cc2ccn(-c3ccccc3)n2)n1 (configuration not stated),Percent Effect,"30.3 µM, […]",99.84%
c1ccc(-n2ccc(CN3CCCC3Cn3cccn3)n2)cc1 (configuration not stated),Percent Effect,"30.3 µM, […]",99.68%
O=C(CCN1C[C@@H]2CC[C@H]1C2)N1CCN(c2cccc(Cl)c2)C(=O)C1,Percent Effect,"30.3 µM, […]",-18.65%
CN1CCN(C2COC3(CCN(c4ccc(C#N)cc4)CC3)C2)CC1.O=C(O)C(F)(F)F (configuration not stated),Percent Effect,"30.3 µM, […]",-31.63%
NC(=O)CN1CCC(C(=O)N2CCCC(OCc3cccnc3)C2)CC1 (configuration not stated),Percent Effect,"30 µM, 30.03 µM",52.75%
NC(=O)NCC(=O)N1CCCC(OCc2cccnc2)C1 (configuration not stated),Percent Effect,"30 µM, 30.03 µM",-86.17%
O=C(Cn1ccnc1)N1CCCC(OCc2cccnc2)C1 (configuration not stated),Percent Effect,"30 µM, 30.03 µM",-76.95%
CCC(NC(=O)CC1CCN(C(C)C)CC1)c1cn2cccnc2n1 (configuration not stated),Percent Effect,"30 µM, 30.03 µM",-16.96%
CN1[C@@H](C(=O)NCC2CC2)C[C@@H]2CN(Cc3ccsc3)C[C@@H]21.O=C(O)C(F)(F)F.O=C(O)C(F)(F)F,Percent Effect,"30.3 µM, […]",-75.19%
O=C1c2cnc(N3CCOCC3)nc2CN1Cc1cccc(F)c1,Percent Effect,"30 µM, 30.03 µM",-25.27%
Cc1cc(OCCC(=O)NCc2ccc(F)cc2)nnc1C,Percent Effect,"30 µM, 30.03 µM",71.51%
Cc1cc(OCCC(=O)Nc2cccc(F)c2)nnc1C,Percent Effect,"30 µM, 30.03 µM",46.79%
Cc1cc(OCC(=O)NCc2ccc(F)cc2)nnc1C,Percent Effect,"30 µM, 30.03 µM",16.49%
Cc1noc(C)c1CN1CCC2(CC1)C(c1ccccc1)CC(=O)N2C.O=C(O)C(F)(F)F (configuration not stated),Percent Effect,"30.3 µM, […]",-57.86%
COc1ccc(CC(=O)N2C[C@H]3CN(Cc4ccccn4)C[C@H]3C2)cc1.O=C(O)C(F)(F)F,Percent Effect,"30.3 µM, […]",-4.643%
Cc1occc1C(=O)N1CCCN(Cc2nccn2C)CC1,Percent Effect,"30.3 µM, […]",4.115%
CC(C)n1ccnc1CN1CCCN(C(=O)c2cccnc2O)CC1,Percent Effect,"30 µM, 30.03 µM",-16.49%
Cc1occc1C(=O)N1CCCN(Cc2nccn2C(C)C)CC1,Percent Effect,"30.3 µM, […]",53.23%
CCS(=O)(=O)N1Cc2[nH]nc(COCc3cccnc3)c2C1.O=C(O)C(F)(F)F,Percent Effect,"30.3 µM, […]",-37.05%
CCC(=O)N1CC[C@H]2[C@H](C[C@@H](Cn3cccn3)N2c2nccs2)C1.O=C(O)C(F)(F)F.O=C(O)C(F)(F)F,Percent Effect,"30.3 µM, […]",-3.444%
CC(C)N1CC[C@H]2[C@H](C[C@@H](Cn3cccn3)N2c2nccs2)C1.O=C(O)C(F)(F)F.O=C(O)C(F)(F)F.O=C(O)C(F)(F)F,Percent Effect,"30.3 µM, […]",-34.12%
O=C(O)C(F)(F)F.O=C(O)C(F)(F)F.O=C(O)C(F)(F)F.c1cnn(C[C@@H]2C[C@@H]3CN(CC4CC4)CC[C@@H]3N2c2nccs2)c1,Percent Effect,"30.3 µM, […]",61.8%
CC(=O)N1CCC2(CC1)C(=O)N(CC1CCN(C)CC1)c1ccccc12.O=C(O)C(F)(F)F,Percent Effect,"30.3 µM, […]",-5.968%
CCNc1cc2c(nn1)CCN(C(=O)c1cc3ccccc3o1)C2,Percent Effect,10 µM,-51.84%
same,Percent Effect,"30.3 µM, […]",2.809%
CCNc1cc2c(nn1)CCN(C(=O)c1cc3cc(C)ccc3o1)C2,Percent Effect,10 µM,-11.72%
same,Percent Effect,"30.3 µM, […]",30.23%
CCNc1cc2c(nn1)CCN(C(=O)c1cc3nc(C)ccc3o1)C2,Percent Effect,"30 µM, 30.03 µM",62.84%
Cn1cc(CNC2CCc3c(ccc(=O)n3Cc3ccncc3)C2)cn1.O=C(O)C(F)(F)F.O=C(O)C(F)(F)F (configuration not stated),Percent Effect,"30.3 µM, […]",3.089%
CCc1cc(N(C)Cc2ccno2)n2nc(C)c(C)c2n1,Percent Effect,"30 µM, 30.03 µM",69.73%
CCc1cc(N(C)Cc2ccncn2)n2nc(C)c(C)c2n1,Percent Effect,"30 µM, 30.03 µM",25.26%
CCc1cc(N(C)Cc2ccnc(C)c2)n2nc(C)c(C)c2n1,Percent Effect,"30 µM, 30.03 µM",-13.68%

# — ChEMBL document CHEMBL3988442, “University of Dundee, Small-Polar-MMV Screening Library” (2021)
